Columns and labels:
Test in all cases: DAPPL (digital affinity profiling via proximity ligation, sequencing); 10 mM Tris-HCl pH 7.5, 50 mM NaCl, 1 mM DTT, 4% glycerol, room temperature, 30 min; GST-TFs on glutathione beads, 16-mer random dsDNA library, 0.1% formaldehyde crosslink after washing; high values mean tight binding
Conditions in all cases: protein: recombinant; tags: N-terminal GST; dsDNA, one strand shown
ERF = molecular target: T1, ERF (Homo sapiens, UniProt P50548 1-548)
T1 sequence: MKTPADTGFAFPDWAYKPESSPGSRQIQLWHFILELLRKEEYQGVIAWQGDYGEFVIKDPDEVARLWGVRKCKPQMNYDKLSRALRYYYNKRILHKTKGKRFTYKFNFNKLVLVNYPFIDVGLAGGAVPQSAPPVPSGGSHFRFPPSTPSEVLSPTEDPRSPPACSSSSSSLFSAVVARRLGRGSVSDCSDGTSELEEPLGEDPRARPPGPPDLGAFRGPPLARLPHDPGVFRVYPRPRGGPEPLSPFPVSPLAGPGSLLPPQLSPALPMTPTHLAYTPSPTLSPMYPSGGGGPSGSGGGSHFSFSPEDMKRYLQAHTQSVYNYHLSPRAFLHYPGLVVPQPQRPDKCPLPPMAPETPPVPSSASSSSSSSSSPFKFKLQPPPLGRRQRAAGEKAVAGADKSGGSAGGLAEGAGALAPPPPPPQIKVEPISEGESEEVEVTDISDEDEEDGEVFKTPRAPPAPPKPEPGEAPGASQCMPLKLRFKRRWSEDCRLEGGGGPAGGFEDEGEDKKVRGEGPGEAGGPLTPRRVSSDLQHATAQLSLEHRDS
In short: (§1)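 Binding signal is each hexamer's read frequency for a factor divided by its frequency in the tag-only sample. The factors were GST-fused human transcription factors from yeast, captured on glutathione beads, DNA-barcoded and pooled with that sample. Pools were incubated with 200 nmole of a random double-stranded 16-mer DNA library in Tris/NaCl/DTT/glycerol buffer at room temperature for 30 min, then washed, crosslinked with 0.1% formaldehyde, proximity-ligated with BsaI/T4 ligase (1 h, 37 °C), PCR-amplified and sequenced on an Illumina NextSeq500.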

ETV3L = molecular target: T2, ETV3L (Homo sapiens, UniProt Q6ZN32 1-361)
T2 sequence: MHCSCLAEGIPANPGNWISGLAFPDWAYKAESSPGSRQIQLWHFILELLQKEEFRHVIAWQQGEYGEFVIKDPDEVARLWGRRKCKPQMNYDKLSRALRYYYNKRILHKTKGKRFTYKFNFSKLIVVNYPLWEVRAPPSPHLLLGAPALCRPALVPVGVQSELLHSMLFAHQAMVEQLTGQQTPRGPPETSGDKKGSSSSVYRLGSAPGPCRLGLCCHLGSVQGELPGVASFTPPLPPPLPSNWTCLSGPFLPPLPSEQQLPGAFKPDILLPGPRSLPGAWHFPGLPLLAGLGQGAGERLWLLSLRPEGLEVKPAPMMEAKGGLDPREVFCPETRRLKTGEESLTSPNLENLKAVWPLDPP
In short: as §1

ETS2 = molecular target: T3, ETS2 (Homo sapiens, UniProt P15036 1-469)
T3 sequence: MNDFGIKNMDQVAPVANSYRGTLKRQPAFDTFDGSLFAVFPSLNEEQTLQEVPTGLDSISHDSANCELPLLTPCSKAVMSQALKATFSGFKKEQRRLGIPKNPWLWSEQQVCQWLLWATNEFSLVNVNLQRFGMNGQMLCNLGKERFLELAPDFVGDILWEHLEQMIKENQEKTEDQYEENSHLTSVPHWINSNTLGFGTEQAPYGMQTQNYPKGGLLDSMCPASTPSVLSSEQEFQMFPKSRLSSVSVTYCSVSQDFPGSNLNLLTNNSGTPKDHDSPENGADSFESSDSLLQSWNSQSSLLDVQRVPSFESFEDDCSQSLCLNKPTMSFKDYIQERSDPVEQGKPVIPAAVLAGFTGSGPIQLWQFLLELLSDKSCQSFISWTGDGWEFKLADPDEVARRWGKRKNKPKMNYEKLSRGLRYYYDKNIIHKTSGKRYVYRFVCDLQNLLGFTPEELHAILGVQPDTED
In short: as §1

SPDEF = molecular target: T4, SPDEF (Homo sapiens, UniProt O95238 1-335)
T4 sequence: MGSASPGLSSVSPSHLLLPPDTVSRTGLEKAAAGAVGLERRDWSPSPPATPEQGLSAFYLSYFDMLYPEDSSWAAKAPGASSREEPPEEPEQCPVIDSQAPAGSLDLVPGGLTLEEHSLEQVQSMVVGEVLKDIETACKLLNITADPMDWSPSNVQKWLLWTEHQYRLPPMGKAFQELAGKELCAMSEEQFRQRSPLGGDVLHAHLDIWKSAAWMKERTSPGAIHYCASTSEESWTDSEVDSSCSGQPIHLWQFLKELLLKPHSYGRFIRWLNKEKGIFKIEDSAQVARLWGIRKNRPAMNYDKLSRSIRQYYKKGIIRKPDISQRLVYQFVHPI
In short: as §1

ETV7 = molecular target: T5, ETV7 (Homo sapiens, UniProt Q9Y603 1-341)
T5 sequence: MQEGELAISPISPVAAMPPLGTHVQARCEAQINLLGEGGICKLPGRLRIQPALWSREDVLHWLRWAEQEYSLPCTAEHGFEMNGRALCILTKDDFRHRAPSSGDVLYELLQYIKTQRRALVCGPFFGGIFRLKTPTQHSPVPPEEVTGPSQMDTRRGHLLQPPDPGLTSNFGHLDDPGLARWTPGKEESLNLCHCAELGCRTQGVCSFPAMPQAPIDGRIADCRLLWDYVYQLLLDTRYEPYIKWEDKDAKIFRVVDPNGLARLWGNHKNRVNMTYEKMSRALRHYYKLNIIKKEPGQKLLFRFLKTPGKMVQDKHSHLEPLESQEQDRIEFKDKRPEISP
In short: as §1

ELF5 = molecular target: T6, ELF5 (Homo sapiens, UniProt Q9UKW6-2 1-255)
T6 sequence: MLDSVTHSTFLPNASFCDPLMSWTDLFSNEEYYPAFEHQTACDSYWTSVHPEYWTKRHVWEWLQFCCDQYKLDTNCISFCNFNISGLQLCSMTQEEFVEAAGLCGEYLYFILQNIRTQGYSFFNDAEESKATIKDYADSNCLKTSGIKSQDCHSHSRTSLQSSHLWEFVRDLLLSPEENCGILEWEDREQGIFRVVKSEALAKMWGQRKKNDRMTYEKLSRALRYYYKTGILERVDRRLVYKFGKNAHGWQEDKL
In short: as §1

ETV3 = molecular target: T7, ETV3 (Homo sapiens, UniProt P41162-2 1-143)
T7 sequence: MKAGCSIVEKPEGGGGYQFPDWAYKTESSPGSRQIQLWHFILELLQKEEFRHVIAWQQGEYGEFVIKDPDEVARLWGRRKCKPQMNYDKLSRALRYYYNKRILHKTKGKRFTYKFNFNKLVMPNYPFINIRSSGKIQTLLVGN
In short: as §1

ETV6 = ETV6 (Homo sapiens, UniProt P41212 1-452)
ETV6, sequence (P41212 whole entry): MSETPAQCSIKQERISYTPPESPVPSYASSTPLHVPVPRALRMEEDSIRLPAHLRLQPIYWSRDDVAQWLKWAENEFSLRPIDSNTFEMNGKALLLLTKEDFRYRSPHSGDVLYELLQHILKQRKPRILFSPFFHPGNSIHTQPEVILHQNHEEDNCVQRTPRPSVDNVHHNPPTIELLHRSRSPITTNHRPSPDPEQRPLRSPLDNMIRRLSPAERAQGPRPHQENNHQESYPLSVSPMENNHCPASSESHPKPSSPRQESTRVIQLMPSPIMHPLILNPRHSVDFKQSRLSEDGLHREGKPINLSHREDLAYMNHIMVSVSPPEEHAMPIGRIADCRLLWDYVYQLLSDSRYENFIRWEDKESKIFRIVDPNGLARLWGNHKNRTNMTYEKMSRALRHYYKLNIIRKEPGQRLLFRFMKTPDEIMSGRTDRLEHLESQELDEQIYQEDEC
In short: as §1

Sequence | binding signal (ERF) | binding signal (ETV3L) | binding signal (ETS2) | binding signal (SPDEF) | binding signal (ETV7) | binding signal (ELF5) | binding signal (ETV3) | binding signal (ETV6)
TCTAAG | 1.25 fold enrichment (6-mer frequency, TF over GST control) | 1.17 fold enrichment (6-mer frequency, TF over GST control) | 1.23 fold enrichment (6-mer frequency, TF over GST control) | 1.1 fold enrichment (6-mer frequency, TF over GST control) | 1.29 fold enrichment (6-mer frequency, TF over GST control) | 1.23 fold enrichment (6-mer frequency, TF over GST control) | 1.24 fold enrichment (6-mer frequency, TF over GST control) | 1.17 fold enrichment (6-mer frequency, TF over GST control)
TAAAAA | 1.37 fold enrichment (6-mer frequency, TF over GST control) | 1.37 fold enrichment (6-mer frequency, TF over GST control) | 1.33 fold enrichment (6-mer frequency, TF over GST control) | 1.32 fold enrichment (6-mer frequency, TF over GST control) | 1.31 fold enrichment (6-mer frequency, TF over GST control) | 1.29 fold enrichment (6-mer frequency, TF over GST control) | 1.25 fold enrichment (6-mer frequency, TF over GST control) | 1.26 fold enrichment (6-mer frequency, TF over GST control)
CTCATG | 1.18 fold enrichment (6-mer frequency, TF over GST control) | 1.22 fold enrichment (6-mer frequency, TF over GST control) | 1.21 fold enrichment (6-mer frequency, TF over GST control) | 1.18 fold enrichment (6-mer frequency, TF over GST control) | 1.18 fold enrichment (6-mer frequency, TF over GST control) | 1.19 fold enrichment (6-mer frequency, TF over GST control) | 1.22 fold enrichment (6-mer frequency, TF over GST control) | 1.17 fold enrichment (6-mer frequency, TF over GST control)
TCTTGT | 1.68 fold enrichment (6-mer frequency, TF over GST control) | 1.61 fold enrichment (6-mer frequency, TF over GST control) | 1.47 fold enrichment (6-mer frequency, TF over GST control) | 1.57 fold enrichment (6-mer frequency, TF over GST control) | 1.57 fold enrichment (6-mer frequency, TF over GST control) | 1.42 fold enrichment (6-mer frequency, TF over GST control) | 1.5 fold enrichment (6-mer frequency, TF over GST control) | 1.48 fold enrichment (6-mer frequency, TF over GST control)
AATATG | 1.07 fold enrichment (6-mer frequency, TF over GST control) | 1.15 fold enrichment (6-mer frequency, TF over GST control) | 1.15 fold enrichment (6-mer frequency, TF over GST control) | 1.08 fold enrichment (6-mer frequency, TF over GST control) | 1.21 fold enrichment (6-mer frequency, TF over GST control) | 1.1 fold enrichment (6-mer frequency, TF over GST control) | 1.14 fold enrichment (6-mer frequency, TF over GST control) | 1.14 fold enrichment (6-mer frequency, TF over GST control)
TTTTCC | 1.65 fold enrichment (6-mer frequency, TF over GST control) | 1.71 fold enrichment (6-mer frequency, TF over GST control) | 1.69 fold enrichment (6-mer frequency, TF over GST control) | 1.67 fold enrichment (6-mer frequency, TF over GST control) | 1.78 fold enrichment (6-mer frequency, TF over GST control) | 2.37 fold enrichment (6-mer frequency, TF over GST control) | 1.82 fold enrichment (6-mer frequency, TF over GST control) | 2.08 fold enrichment (6-mer frequency, TF over GST control)
CTTGTA | 1.45 fold enrichment (6-mer frequency, TF over GST control) | 1.26 fold enrichment (6-mer frequency, TF over GST control) | 1.44 fold enrichment (6-mer frequency, TF over GST control) | 1.45 fold enrichment (6-mer frequency, TF over GST control) | 1.17 fold enrichment (6-mer frequency, TF over GST control) | 1.36 fold enrichment (6-mer frequency, TF over GST control) | 1.48 fold enrichment (6-mer frequency, TF over GST control) | 1.37 fold enrichment (6-mer frequency, TF over GST control)
GCTTTG | 1.09 fold enrichment (6-mer frequency, TF over GST control) | 1.19 fold enrichment (6-mer frequency, TF over GST control) | 1.16 fold enrichment (6-mer frequency, TF over GST control) | 1.12 fold enrichment (6-mer frequency, TF over GST control) | 1.44 fold enrichment (6-mer frequency, TF over GST control) | 1.13 fold enrichment (6-mer frequency, TF over GST control) | 1.15 fold enrichment (6-mer frequency, TF over GST control) | 1.24 fold enrichment (6-mer frequency, TF over GST control)

— paper PMC7862700, “An all-to-all approach to the identification of sequence-specific readers for epigenetic DNA modifications on cytosine”
